# Assay outcomes: PubChem BioAssay, National Center for Advancing Translational Sciences (NCATS)
# Gal4-VP16 FLuc = VP16 counterscreen qHTS for inhibitors of ROR gamma transcriptional activity; 310,000 tested, 3.5% active; Potency, µM (titrated, usually from 53.6 µM), inactives show at the highest dose activity, negative = inhibition, usual class: inhibitors; AID 2546, 2010; Drosophila S2 Gal4-VP16 UAS-luciferase, luminescence, 20 h;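 also: Gal4-VP16 expression switched on by copper sulfate through the metallothionein promoter; potency is read from the fitted curve at half-maximal effect; nearly all actives have a fitted effect of over 50% in size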
# FBPA coupling cs = qHTS Assay for Inhibitors of Fructose-1,6-bisphosphate Aldolase from Giardia Lamblia: Coupling assay counterscreen | activity change, negative = inhibition, % at 58.2 µM, hits read low | coupling enzyme system counterscreen, AmpLite Red fluorescence | 290,000 tested, 0.67% active; in the data active = activity change below about -30%
#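 Counterscreen lacking aldolase: glyceraldehyde-3-phosphate coupling-enzyme reagent preincubated 10 min at RT with compound (at 57.5 uM final), then substrate/coupling system with AmpLite Red added; fluorescence read at 525/598 nm after 20 min RT.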
# TSHR antagonist = Antagonists of the Thyroid Stimulating Hormone Receptor: HTS campaign. TSHR-expressing cells, TSH-stimulated cAMP HTRF, 2 h; active compounds read low. activity change, negative = inhibition, % at 11.5 µM. 330,000 tested, 0.2% active;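 active = activity change below a set negative limit, meaning inhibition stronger than a set level, cut at about -70% in these data; inconclusive = activity change between two set negative limits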
# Target sequence (P16473 whole entry, looked up): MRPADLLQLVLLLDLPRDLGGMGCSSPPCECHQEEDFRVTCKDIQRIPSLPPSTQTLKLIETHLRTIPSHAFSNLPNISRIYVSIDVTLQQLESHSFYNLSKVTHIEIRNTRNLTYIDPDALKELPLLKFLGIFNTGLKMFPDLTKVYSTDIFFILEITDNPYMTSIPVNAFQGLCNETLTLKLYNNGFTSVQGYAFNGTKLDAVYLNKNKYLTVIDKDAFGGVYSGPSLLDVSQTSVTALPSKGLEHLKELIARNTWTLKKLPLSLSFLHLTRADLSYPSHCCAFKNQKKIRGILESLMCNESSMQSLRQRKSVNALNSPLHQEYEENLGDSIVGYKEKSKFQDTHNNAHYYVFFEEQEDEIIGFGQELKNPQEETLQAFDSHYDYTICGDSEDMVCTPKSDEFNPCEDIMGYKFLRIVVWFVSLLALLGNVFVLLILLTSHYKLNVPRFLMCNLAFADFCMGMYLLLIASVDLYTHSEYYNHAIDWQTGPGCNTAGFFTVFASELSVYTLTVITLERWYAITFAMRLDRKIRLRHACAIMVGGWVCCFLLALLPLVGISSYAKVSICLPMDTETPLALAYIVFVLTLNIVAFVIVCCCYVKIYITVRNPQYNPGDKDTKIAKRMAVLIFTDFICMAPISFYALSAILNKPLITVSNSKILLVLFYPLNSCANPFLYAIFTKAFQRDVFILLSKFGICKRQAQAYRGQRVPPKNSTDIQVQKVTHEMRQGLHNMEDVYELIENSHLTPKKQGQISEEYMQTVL
#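 Competitive HTRF cAMP read-out (cryptate anti-cAMP antibody, cAMP-d2; 30 min, room temperature) in freshly harvested TSHR cells. Compounds added before TSH at EC80 (4nM final), followed by 2 hours' incubation at 37 deg C.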
# RORg inh = qHTS for inhibitors of ROR gamma transcriptional activity; Drosophila S2 Gal4-RORgamma UAS-luciferase reporter, 20 h; Potency, µM (series often up to 53.6 µM), without a hit: at the top dose activity change, negative = inhibition, usual class: inhibitors; 310,000 tested, 5.4% active; AID 2551, 2010; also: potency is read from the fitted curve at half-maximal effect; nearly all actives have a fitted effect of over 60% in size
#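 Using a luciferase readout, inhibitors were identified by reduced reporter activity in Drosophila cells coexpressing a copper-inducible Gal4–ROR gamma fusion and UAS-driven Photinus luciferase, incubated 20 hr after 700 uM copper sulfate.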
# ELG1 repair inh = qHTS screen for small molecules that inhibit ELG1-dependent DNA repair in human embryonic kidney (HEK293T) cells expressing luciferase-tagged ELG1; HEK293T ELG1-luciferase reporter, luminescence, 16 h; DNA damage induced by 5-fluorouridine; 330,000 tested, 2.3% active; Potency, µM (series often up to 46.1 µM), inactives show top-dose activity change, negative = inhibition, actives largely listed as inhibitors; also: potency is read from the fitted curve at half-maximal effect; nearly all actives have a fitted effect of over 55% in size
#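 Cells (2,000 per well) received 5-fluorouridine plus test compound or DMSO and were incubated 16 hr at 37 °C, 5% CO2. Luciferase activity was read by luminescence 30 min after ONE-Glo addition; signal suppression marked inhibition of damage-induced ELG1 function.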
# Numbers without * were called inactive; ? = inconclusive; . = no result given; ! = a repeat was not active; [ ] = dose if it differs, or a comment. A selection: hits, their analogues and other compounds. The true share with any hit is near 8%. Unless noted, calls follow the shape of the dose curve; as a rule, active = well fitted curve in the direction sought with a large enough effect; inconclusive = small, poorly fitted or top-dose-only effect, or another doubt; inactive = no such curve, though single readings can be large; an effect the other way counts as inactive or inconclusive. % is scaled to controls: 0 for no effect and ±100 for the full control effect.
SMILES,Gal4-VP16 FLuc,FBPA coupling cs,TSHR antagonist,RORg inh,ELG1 repair inh
Cc1ccccc1NC(=O)COC(=O)c1cc(S(=O)(=O)N2CCOCC2)ccc1C,.,.,0.5,.,-19.4%
O=C(O)CCC(=O)NNC(=O)COc1cccc(Cl)c1,-6.8%,0.4,0.6,-26.3%,9.6%
CC1CCN(C(=S)NC(=O)c2ccc(C(C)(C)C)cc2)CC1,.,0.1,-26.5,.,2.1%
CC(=O)CS(=O)(=O)c1ccc(Oc2ccc(S(=O)(=O)CC(C)=O)cc2)cc1,-6.1%,0.1,-14.9,22.3%,-4.8%
NC(=O)CCC(NC(=O)c1ccc(Cl)cc1)C(=O)NCCc1ccc2c(c1)OCCO2 (stereo not given),.,.,5.0,.,22.4%
COc1ccc(Oc2ncc3nc(CCc4ccccc4)c(=O)n(C)c3n2)cc1,6.5%,-0.5,.,22.0%,.
c1ccc(-c2n[nH]c(-c3ccccn3)n2)nc1,?,1.8,3.3,?,?
COC(=O)CC1C(C)(C)C(=O)C2CC3=C4CC(=O)OC(c5ccoc5)[C@]4(C)CCC3[C@@]1(C)C2=O (stereo not given in full),-0.4%,-1.6,.,6.6%,.
Cc1cccc(NNC(N)=S)c1,10µM*,-1.5,-8.9,?,1.1%
CCN(CC)c1ccc(/C=N/NC(=O)c2cccc(S(=O)(=O)Nc3ccccc3OC)c2)cc1,8.91µM*,-0.5,-1.1,6.31µM*,9.3%
COc1ccc2nc(N=NC3=C(O)CC(C)(C)CC3=O)sc2c1,?,1.6,-5.0,11.2µM*,3.3%
COC(=O)CCC(=O)c1ccn(S(=O)(=O)c2ccccc2)c1,7.3%,0.6,1.6,-2.7%,14.4%
C=CCc1c(C)nc2c(-c3ccccc3)cnn2c1N1CCOCC1,-6.8%,1.5,-9.9,?,?
CS(=O)(=O)c1ccc(C(=O)OCC(=O)c2ccc(Cl)s2)cc1,.,.,8.0,.,?
Cc1ccc(S(=O)(=O)Nc2ncnc3sc(C)c(C)c23)cc1,.,.,-7.2,.,-2.3%
CC1(C(=O)NCc2ccc(F)cc2)Oc2ccccc2NC1=O (stereo not given),0.316µM*,-8.8,12.9,-57.1%,?
CC(C)C[C@H](NC(=O)c1nc[nH]c1C(=O)N[C@@H](CCCCNC(=O)OC(C)(C)C)C(=O)OC(C)(C)C)C(=O)OC(C)(C)C,11.2µM*,-13.7,1.5,5.01µM*,?
Cc1ccc(S(=O)(=O)Nc2ccccc2-c2ccccc2NS(=O)(=O)c2ccc(C)cc2)cc1,-24.1%,0.6,-1.4,3.2%,?
COc1ccccc1CN1CCC2(CC1)CCN(S(C)(=O)=O)CC2,9.3%,0.2,.,-5.8%,.
CCOC(=O)c1ccc(NC(=S)NC(=O)c2cncc(Br)c2)cc1,?,1.0,3.0,2.24µM*,23.3%
O=C(CCNC(=O)c1ccccc1Cl)NN=Cc1ccccc1[N+](=O)[O-],.,.,-4.6,.,1.5%
Nc1ncnc2c1nc(Br)n2C1OC2COP(=O)(O)O[C@@H]2C1O (stereo not given in full),.,.,-5.7,.,.
Cc1cc(C)nc(SCC(=O)Nc2nc(-c3ccccc3)c(-c3ccccc3)o2)n1,20µM*,5.8,-11.9,11.2µM*,-19.7%
CC(C)c1ccc(C2(C)NC(=O)N(CC(=O)N3CCN(C(=O)c4cccs4)CC3)C2=O)cc1 (stereo not given),.,.,41.8,.,?
Cc1cc(C)c2cc(C(O)c3nnnn3Cc3ccccc3)c(=O)[nH]c2c1 (stereo not given),4.1%,-5.0,1.2,18.1%,14.1%
SMILES,Gal4-VP16 FLuc,FBPA coupling cs,TSHR antagonist,RORg inh,ELG1 repair inh
CCOc1ccc(S(=O)(=O)Nc2ccc(O)c(Sc3ncn[nH]3)c2)cc1,3.55µM*,6.5,28.0,?,?
CCCCc1cc(=O)oc2cc(O)cc(O)c12,22.4µM*,9.0,13.9,-37.7%,-13.0%
Cc1ccc(NC(=S)Nc2ccc(Br)cc2)cc1,?,2.0,-2.7,7.94µM*,0.0%
O=C(c1cccc(-n2cccc2)c1)N1CCN(S(=O)(=O)c2ccccc2Br)CC1,.,.,1.9,.,?
CCN(CC)C1CC(=O)N(c2ccc(Br)cc2)C1=O (stereo not given),17.8µM*,-1.9,0.0,12.6µM*,-1.8%
CN(C)c1ccc(S(=O)(=O)N(C)C)cc1NC(=O)Cc1cccc2ccccc12,-14.1%,-10.3,-32.4,?,?
O=C(Nc1ccccc1)c1ccc(COc2ccccc2)cc1,-2.0%,0.9,17.0,-0.7%,?
O=C(CSc1cccc[n+]1[O-])CSc1cccc[n+]1[O-],?,0.9,4.0,3.98µM*,-4.6%
Cn1c(=O)c([N+](=O)[O-])c(NCCCn2ccnc2)c2ccccc21,-2.5%,9.7,9.1,4.3%,0.2%
O=C(Cc1ccc(S(=O)(=O)N2CCOCC2)s1)Nc1nc2c(s1)CCCC2,-0.4%,-58.9*,5.6,10.7%,-5.5%
CCOc1ccc(N(CC(=O)Nc2cccc(Cl)c2)S(=O)(=O)c2c(C)noc2C)cc1,12.6µM*,-0.5,-25.9,15.8µM*,?
O=C(COc1ccccc1Cl)NC(=S)Nc1ccc(CN2CCOCC2)cc1,-4.3%,1.8,-3.4,-9.1%,-14.5%
CCCCC1OC23CCCCC2C(C#N)(C#N)C1(C#N)C(=N)O3 (stereo not given),-25.1%,-45.0*,1.2,-3.3%,1.6%
CCOC(=O)c1c(C)[nH]c2ccc3c(c12)CN1CCc2cc(OC)ccc2[C@@H]1O3,?,0.3,.,39.9%,.
O=c1ccc(N=Nc2ccccc2)ccc1O,3.55µM*,5.0,28.2,?,9.3%
CC1CCN(C(=O)C2CCCN(c3ncnc4c3nc3n4CCCCC3)C2)CC1 (stereo not given),-1.5%,.,-7.9,4.2%,-21.1%
Cc1cccc(C)c1OCC(=O)NC1CC1,-3.7%,.,-10.7,?,-5.2%
COc1cc2c(cc1OC)CN(C(=O)CSc1nc(C)cc(C)c1C#N)CC2,-8.3%,-6.6,25.6,-35.9%,2.59µM*
O=C(Nc1ccccc1Cc1ccccc1)c1ccncc1,-8.0%,.,2.9,-1.6%,7.6%
Cc1c2ccccc2c(C)c2c1ccc1ccccc12,?,.,-22.6,-5.6%,?
COc1ccc(-c2csc(Nc3ncccc3C)n2)cc1,6.4%,-0.7,15.2,?,?
COc1ccc(C(=O)Nn2c(SCC(=O)NCc3ccco3)nc3ccccc3c2=O)cc1,8.91µM*,8.7,1.2,10µM*,?
